Results from the supplement of paper PMC6555819.

How the values were obtained:
Assay in all cases: PBM binding z-score (relative to random genomic background probes); higher = stronger binding; sequences stand for … in GC…GCGATTGACAGCGTAGAATGAAGG
[1] = test system: PPARg:RXRa DBDmut IVT, anti-RXR (DBD mutation: RXRa K156A/R161A, NR concentration 270 nM, RXRa partner concentration 90 nM)
Method in brief: (§1)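 Scanned fluorescence from custom Agilent 4×180K protein-binding microarrays was regression-normalized. Binding z-scores use random background probes as reference. Ligand-free nuclear receptor dimers were incubated on the arrays for 1 h and detected with antibodies against each partner (one per run).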

[2] = test system: PPARg:RXRa IVT, anti-PPARg (NR concentration 270 nM, RXRa partner concentration 90 nM)
Method in brief: as §1

[3] = test system: PPARg DBDmut:RXRa IVT, anti-PPARg (DBD mutation: PPARg1 K132A/R137A, NR concentration 270 nM, RXRa partner concentration 90 nM)
Method in brief: as §1

[4] = test system: PPARg DBDmut IVT, anti-PPARg (DBD mutation: PPARg1 K132A/R137A, NR concentration 270 nM)
Method in brief: as §1

[5] = test system: PPARg homodimer (NR concentration 180 nM)
Method in brief: as §1

[6] = test system: PXR:RXRa (NR concentration 270 nM, RXRa partner concentration 90 nM)
Method in brief: as §1

[7] = test system: PXR homodimer (NR concentration 270 nM)
Method in brief: as §1

[8] = test system: RARa:RXR (NR concentration 270 nM, RXRa partner concentration 90 nM)
Method in brief: as §1

[9] = test system: RARa homodimer (NR concentration 270 nM)
Method in brief: as §1

[10] = test system: RARb:RXRa (NR concentration 270 nM, RXRa partner concentration 90 nM)
Method in brief: as §1

Sequence | PBM binding z-score [1] | PBM binding z-score [2] | PBM binding z-score [3] | PBM binding z-score [4] | PBM binding z-score [5] | PBM binding z-score [6] | PBM binding z-score [7] | PBM binding z-score [8] | PBM binding z-score [9] | PBM binding z-score [10]
GGAACGAGGGCAAGTTGATAGCTGAGTTTGATGG | 3.45 | 2.67 | 0.246 | -0.342 | 0.0769 | 0.535 | 0.363 | 0.267 | -0.269 | 2.57
ATATGTAAGTTAGCTGGGGTCATTCAGACTAGGC | 0.965 | 1.4 | 0.49 | 0.596 | 1.64 | 5.82 | 6.58 | 5.31 | 0.998 | 2.47
CCGACTGGGGCAGAGGTTACCATACTCAGTACGA | 3.08 | 4.26 | -0.117 | -0.682 | 1.22 | 0.917 | -0.23 | 1.94 | -0.251 | 1.34
ATCTATAGGTAAAAGTTCAGTGAATCCCGAGGAT | 1.4 | 3.05 | 1.78 | 1.92 | 1.04 | 2.17 | 1.35 | 1.84 | 1.06 | 2.29
GCTATCAGTTGAAAGGGCAACCGAATGATTCTCG | 0.18 | 0.3 | -0.111 | -0.549 | 0.562 | 0.584 | -0.393 | 1.25 | -0.381 | 2.07
AGAATGAGGTTAAGATCGGGGAAACAGAATACAT | 3.24 | 2.85 | 1.19 | 0.972 | 1.09 | 0.98 | 0.624 | 1.93 | 0.617 | 1.95
CGAACGAGGGCATGATTTGATAGCAAATGCCGAT | 2.59 | 1.81 | -0.0165 | -0.269 | -0.834 | 0.0992 | -0.377 | 0.0639 | -0.507 | 1.78
CCTTACGAGTCACGAGGTTATAGCACGACGAGCG | 0.274 | 0.318 | 0.557 | 0.13 | 1.26 | 1.25 | 0.811 | 1.79 | 1.56 | 0.971
CCTAGTTGGTCAAGGGCACACACGCTATAGGTAC | 1.1 | 1.69 | -0.275 | 0.0269 | 1.15 | 0.512 | 0.494 | 0.731 | 1.05 | 1.98
CTCGAAAGGTCGGTTGAGGAGAGTATACGGATAA | -0.459 | 0.102 | 1.01 | -0.0822 | 0.421 | 1.09 | 0.356 | 2.15 | -0.00538 | 2.87
CTACCAAGGTGAACGAGGTCGTTGATTACTATTC | 2.17 | 2.89 | 0.126 | -0.713 | 0.838 | 3.54 | 2.67 | 2.7 | 0.278 | 2.3
CCGACTGGGGCAAGGTAACCATAACGCACAGCCA | 2.79 | 2.75 | 0.115 | -0.601 | 0.0706 | -0.546 | -0.376 | 0.0797 | 0.0514 | 0.619
GGATCGAGGGCAAAGTTGATAGCATCTGTCGACG | 3.8 | 4.54 | 0.527 | 1.19 | 1.75 | 1.34 | 0.172 | 1.65 | -0.00886 | 2.61
CTCGAAAGGTCTTGCTCAGGTGAGTATACCAAAC | 0.411 | 0.795 | 0.193 | -0.313 | 0.433 | 0.314 | -0.568 | 0.971 | -0.363 | 1.75
TTACCAATGTGAAAGGTCGTTGATGCACGCCTTG | 0.0484 | 2.32 | 0.0698 | 0.235 | 1.33 | 2.76 | 0.663 | 3.27 | 0.219 | 1.74
CGTCAAAGTTCAAGGTAACGAAACAGAAAGCAGC | 0.745 | 2.29 | 0.604 | 0.231 | 3.5 | 3.94 | 2.79 | 3.53 | 1.57 | 5.11
CGTCAAAGTTTAACTAAGGTAACGTAAAGCACGC | 0.271 | 1.32 | 0.6 | 1.17 | 0.901 | 1.45 | 0.928 | 1.55 | 0.858 | 2.44
GGAACGAGGGCAAAGTTGAGAGCATCTGTCGACG | 4.15 | 4.7 | 0.813 | 0.305 | 0.644 | 1.42 | -0.0151 | 2.15 | -0.358 | 2.61
TCTCGGAGGACACGAAGGTCCGAGCTTTCCAGAG | 1.24 | -0.478 | -0.785 | -1.37 | -0.731 | -0.253 | -0.438 | -0.322 | -1.26 | 1.56
CCTACTGGGCCACGAAAGGTCATGGATTCAGTGA | 5.9 | 6.03 | -0.103 | -0.148 | 3.03 | 5.15 | 0.707 | 5.48 | 1.81 | 4.27
CGAATTAGGTCATCCAGGACAGTGAATACATTGA | 8.48 | 8.35 | 3.83 | 2.81 | 2.25 | 2.36 | 1.3 | 2.86 | 1.08 | 4.14
CAAACTAGGTCTCGAAAGGTCAAAGTCGAATGAC | 5.54 | 5.71 | 2.45 | 0.645 | 3.86 | 5.61 | 2.13 | 6.33 | 2.57 | 4.4
CGAACGAGGGCATGAGTTGATAGGAAATGCCGAT | 2.5 | 1.68 | -1.02 | -0.376 | 0.547 | 0.35 | 0.349 | 0.4 | -0.46 | 1.88
TCGAGTAGGTTACCAATGGGGCATTAAGCTTTCT | 2.97 | 2.74 | -0.388 | -0.404 | -0.656 | -0.325 | -1.08 | 0.0202 | -1.28 | 0.864
